The record followed here is the supplement of paper PMC5662767.

Where a name gives a salt, the structure may show the parent alone.

The test system of the test is Drosophila S2 cl14 SmoIP sensor cells. Put plainly: normalized SmoIP GFP fluorescence (untreated unstimulated = 0%, untreated Hh-stimulated = 100%); higher = more Smo activation sensor fluorescence. The settings on record: compound concentration: 2 uM, 24 h.
Setting [1] is: stimulation: Hh conditioned medium (+Hh).
The mark [2] stands for this setting: stimulation: mock conditioned medium (-Hh).
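Also: flow cytometry read-out as median GFP intensity of gated cells, compounds added 30 min before Hh-conditioned or mock medium, mock-treated cells serving as unstimulated baseline.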

In the case of `CC#CCn1c(N2CCC[C@@H](N)C2)nc2c1c(=O)n(Cc1nc(C)c3ccccc3n1)c(=O)n2C` [linagliptin-bi-1356], the “normalized SmoIP GFP fluorescence” value is 118% under setting [1] and -0.264% under setting [2].
On the same counts, the results for `CCOC(=O)[C@H](CCc1ccccc1)N[C@H]1CS[C@H](c2cccs2)CN(CC(=O)O)C1=O` [temocapril-hcl] are 111% and 0.785%.
As to `Cc1cccc(Nc2cc(Cl)nc(SCC(=O)O)n2)c1C`, the “normalized SmoIP GFP fluorescence” value under setting [1] is 93.8% and the “normalized SmoIP GFP fluorescence” value under setting [2] is -14.3%.
